Assay [1] is described as follows: ATG_PBREM_CIS: Attagene CIS-FACTORIAL HepG2 Assay for human Phenobarbital-responsive Enhancer Module (PBREM) (AID 2282955). The note with it: HepG2 PBREM cis-reporter, Attagene multiplexed transcription; actives raise or lower the signal. The method in brief: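 HepG2, transient MRTU transfection, 24 h dosing; RNA → oligo(dT) RT → PCR → 6-FAM extension → HpaI → CE. Bidirectional fit vs DMSO.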

Assay [2] addresses Paired box protein Pax-6 (Homo sapiens) (UniProt P26367). Put plainly: ATG_Pax6_CIS: Attagene CIS-FACTORIAL HepG2 Assay for human Paired Box 6 (PAX6) (AID 2282956). The settings on record: HepG2 CIS-FACTORIAL PAX6 reporter transcription, RNA readout; actives raise or lower the signal. A digest of the protocol:
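After twenty-four hours of chemical exposure, transfected HepG2 cells are harvested for RNA. Cis-promoter reporter transcripts are amplified, fluorescently labelled and sized by capillary electrophoresis, with gain and loss of signal scored against DMSO.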

The nature of assay [3]: ATG_PXRE_CIS: Attagene CIS-FACTORIAL HepG2 Assay for human Pregnane X Receptor Element (PXRE) (AID 2282957). The note with it: HepG2 Attagene CIS-FACTORIAL PXRE reporter, mRNA; actives raise or lower the signal. The method in brief:
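Cells: HepG2, transiently transfected reporter units under cis promoter control. Exposure: 24 h. Detection: reporter mRNA via RT-PCR/CE fluorescence; bidirectional fitting, DMSO-referenced.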

The nature of assay [4]: ATG_Sox_CIS: Attagene CIS-FACTORIAL HepG2 Assay for human SRY-box transcription factor (SOX) (AID 2282960). The note with it: HepG2 Attagene cis-factorial SOX reporter, mRNA; actives raise or lower the signal. The method in brief:
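Cells were transfected with reporter constructs under cis-regulatory promoters, then exposed to chemicals for 24 h. Reporter transcripts were quantified by fluorescence after RT-PCR and capillary electrophoresis; activity was fitted in both directions against DMSO.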

Assay [5] concerns the target Transcription factor Sp1 (Homo sapiens) (UniProt P08047). Put plainly: ATG_Sp1_CIS: Attagene CIS-FACTORIAL HepG2 Assay for human Specificity Protein 1 (Sp1) (AID 2282961). The settings on record: HepG2 Sp1 cis-reporter transcription, actives raise or lower the signal. A digest of the protocol:
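Measures mRNA induction of an Sp1-linked reporter in HepG2 cells 24 h post-dosing. Multiplexed reporters read by RT-PCR and capillary electrophoresis; DMSO serves as negative control and baseline.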

A short description of assay [6]: ATG_SREBP_CIS: Attagene CIS-FACTORIAL HepG2 Assay for human Sterol Regulatory Element Binding (SREBP) (AID 2282962). The note with it: HepG2 Attagene cis-factorial SREBP reporter, mRNA; actives raise or lower the signal. A digest of the protocol:
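Twenty-four hours after chemical dosing of transfected HepG2 cultures, reporter RNA was converted to cDNA, amplified, end-labelled with 6-FAM and resolved by capillary electrophoresis. Responses were fitted relative to DMSO.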

For assay [7], the target named is Signal transducer and activator of transcription 3 (Homo sapiens) (UniProt P40763). Put plainly: ATG_STAT3_CIS: Attagene CIS-FACTORIAL HepG2 Assay for human Signal Transducer and Activator of Transcription 3 (STAT3) (AID 2282963). The settings on record: HepG2, Attagene cis-factorial STAT3 reporter transcription; actives raise or lower the signal. A digest of the protocol: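 Values derive from bidirectional fits relative to DMSO of reporter mRNA levels, measured by RT-PCR with capillary electrophoresis, in HepG2 cells carrying transiently transfected cis-regulated reporter units and exposed 24 h.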
Sequence of Signal transducer and activator of transcription 3 (Homo sapiens) (P40763 whole entry, looked up): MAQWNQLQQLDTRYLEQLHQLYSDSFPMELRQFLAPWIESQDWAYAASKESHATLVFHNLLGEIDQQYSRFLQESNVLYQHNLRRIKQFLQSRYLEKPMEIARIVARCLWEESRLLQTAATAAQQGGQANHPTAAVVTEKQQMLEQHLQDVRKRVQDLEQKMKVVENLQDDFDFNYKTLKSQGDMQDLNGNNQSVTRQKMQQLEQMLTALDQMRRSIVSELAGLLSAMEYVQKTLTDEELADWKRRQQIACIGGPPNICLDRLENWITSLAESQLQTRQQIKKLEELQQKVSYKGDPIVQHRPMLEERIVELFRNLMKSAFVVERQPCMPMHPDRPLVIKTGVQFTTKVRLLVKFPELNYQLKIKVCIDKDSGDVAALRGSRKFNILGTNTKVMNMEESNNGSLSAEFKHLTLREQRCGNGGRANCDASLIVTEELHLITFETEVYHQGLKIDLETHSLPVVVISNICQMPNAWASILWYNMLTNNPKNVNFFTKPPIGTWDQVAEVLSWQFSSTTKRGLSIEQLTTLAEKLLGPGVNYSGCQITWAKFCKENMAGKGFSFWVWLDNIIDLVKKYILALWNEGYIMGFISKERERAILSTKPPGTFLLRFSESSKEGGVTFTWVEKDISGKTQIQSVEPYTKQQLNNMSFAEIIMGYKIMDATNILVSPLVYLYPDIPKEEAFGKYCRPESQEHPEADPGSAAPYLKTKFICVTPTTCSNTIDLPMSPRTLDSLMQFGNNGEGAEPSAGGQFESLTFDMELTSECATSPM

A short description of assay [8]: ATG_TA_CIS: Attagene CIS-FACTORIAL HepG2 Assay for human TA Basal Promoter (AID 2282964). The note with it: HepG2 Attagene CIS-factorial TA basal promoter reporter; actives raise or lower the signal. The method in brief: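 Background-control readout: TA basal promoter reporter mRNA, fitted in both directions relative to DMSO. Measured by RT-PCR and capillary electrophoresis 24 hours after treating HepG2 human liver cells transiently carrying multiplexed cis-regulated reporter constructs.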

Assay [9] in a line: ATG_TCF_b_cat_CIS: Attagene CIS-FACTORIAL HepG2 Assay for human T-Cell-Factor with beta-catenin (TCF/b-cat) (AID 2282965). The note with it: HepG2 TCF/beta-catenin cis-reporter transcription, actives raise or lower the signal. The method in brief:
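Cells of the HepG2 line carry transiently transfected reporter units whose promoters respond to endogenous factors. Twenty-four hours post-dosing, reporter mRNA induction is measured by fluorescent RT-PCR and capillary electrophoresis, with DMSO as baseline.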

Assay [10] can be described thus: ATG_TAL_CIS: Attagene CIS-FACTORIAL HepG2 Assay for human TAL Basal Promoter (AID 2282966).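 Also: background control endpoint measuring basal TAL promoter reporter mRNA not a specific factor.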 The note with it: HepG2 Attagene cis-factorial TAL promoter reporter; actives raise or lower the signal. The method in brief:
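RT-PCR plus capillary electrophoresis quantifies reporter mRNA induction in transiently transfected HepG2 cells after 24 h chemical treatment. DMSO serves as negative control and baseline for bidirectional fitting.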

Assay [11] can be described thus: ATG_TGFb_CIS: Attagene CIS-FACTORIAL HepG2 Assay for human Transforming Growth Factor (TGF) (AID 2282967). The settings on record: HepG2 Attagene CIS TGFb reporter, mRNA transcription; actives raise or lower the signal. The method in brief:
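Endogenous TGFB1-linked transcription factor activity read as reporter mRNA via RT-PCR and capillary electrophoresis, 24 h after dosing transiently transfected HepG2 cells. Gain or loss of signal fitted relative to DMSO.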

Assay [12] has as its target Nuclear receptor subfamily 1 group I member 3 (Homo sapiens) (UniProt Q14994). Put plainly: ATG_CAR_TRANS: Attagene TRANS-FACTORIAL HepG2 Assay for human Constitutive Androstane Receptor (CAR) (AID 2282969; active = hit-call score of the fitted dose curve at least 0.9, where 1 is the maximum;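 also: activators raise reporter mRNA above DMSO so AC50 marks induction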). The settings on record: HepG2 Attagene TRANS-FACTORIAL CAR reporter. The method in brief:
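HepG2 cells transiently transfected with GAL4-UAS reporter units; TRANS format reads activity of exogenous chimeric NR-Gal4 protein. After 24 h dosing, reporter mRNA quantified by RT-PCR, 6-FAM labelling and capillary electrophoresis; gain of signal fitted against DMSO.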

The target in assay [13] is X-box-binding protein 1 (Homo sapiens) (UniProt P17861). In words: ATG_Xbp1_CIS: Attagene CIS-FACTORIAL HepG2 Assay for human X-box Binding Protein 1 (XBP1) (AID 2282972). The settings on record: HepG2 XBP1 cis-element reporter, Attagene multiplex; actives raise or lower the signal. The method in brief: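 After a 24-hour chemical exposure of HepG2 cells carrying cis-regulated reporters, reporter mRNA levels are assessed. Quantification uses RT-PCR, 6-FAM labelling and capillary electrophoresis. Gain- or loss-of-signal is fitted against DMSO.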
Sequence of X-box-binding protein 1 (Homo sapiens) (P17861 whole entry, looked up): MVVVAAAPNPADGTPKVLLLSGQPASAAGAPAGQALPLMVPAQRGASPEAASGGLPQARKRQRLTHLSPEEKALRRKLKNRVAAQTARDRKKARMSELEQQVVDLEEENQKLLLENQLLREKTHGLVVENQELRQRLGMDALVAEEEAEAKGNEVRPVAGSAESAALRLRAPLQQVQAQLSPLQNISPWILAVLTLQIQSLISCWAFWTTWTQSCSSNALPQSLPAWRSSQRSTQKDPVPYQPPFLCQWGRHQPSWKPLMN

A short description of assay [14]: ATG_M_19_TRANS: Attagene TRANS-FACTORIAL HepG2 Assay for M19 Transcription Factor (Internal Marker) (AID 2282974; active = hit-call score of the fitted dose curve at least 0.9, where 1 is the maximum). The settings on record: HepG2 Attagene TRANS-FACTORIAL M19 internal marker reporter. The method in brief:
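After transfection of HepG2 with GAL4-UAS-driven reporter constructs, cells are dosed for 24 h. Total RNA is reverse-transcribed, reporter sequences PCR-amplified and labelled, then HpaI-digested and sized by capillary electrophoresis.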

The target of assay [15] is Estrogen receptor (Homo sapiens) (UniProt P03372). Put plainly: ATG_ERa_TRANS: Attagene TRANS-FACTORIAL HepG2 Assay for human Estrogen Receptor alpha (ERa) (AID 2282970; active = hit-call score of the fitted dose curve at least 0.9, where 1 is the maximum). The settings on record: HepG2 Attagene TRANS ERa GAL4 reporter, mRNA. A digest of the protocol: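 Cells: HepG2, transiently transfected. Construct: GAL4-UAS reporter units regulated by exogenous NR-Gal4 chimeras. Time: 24 h. Detection: reporter mRNA by RT-PCR, capillary electrophoresis, fluorescence. Baseline: DMSO, upward fitting.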
Sequence of Estrogen receptor (Homo sapiens) (P03372 whole entry, looked up, the tested form may be a part): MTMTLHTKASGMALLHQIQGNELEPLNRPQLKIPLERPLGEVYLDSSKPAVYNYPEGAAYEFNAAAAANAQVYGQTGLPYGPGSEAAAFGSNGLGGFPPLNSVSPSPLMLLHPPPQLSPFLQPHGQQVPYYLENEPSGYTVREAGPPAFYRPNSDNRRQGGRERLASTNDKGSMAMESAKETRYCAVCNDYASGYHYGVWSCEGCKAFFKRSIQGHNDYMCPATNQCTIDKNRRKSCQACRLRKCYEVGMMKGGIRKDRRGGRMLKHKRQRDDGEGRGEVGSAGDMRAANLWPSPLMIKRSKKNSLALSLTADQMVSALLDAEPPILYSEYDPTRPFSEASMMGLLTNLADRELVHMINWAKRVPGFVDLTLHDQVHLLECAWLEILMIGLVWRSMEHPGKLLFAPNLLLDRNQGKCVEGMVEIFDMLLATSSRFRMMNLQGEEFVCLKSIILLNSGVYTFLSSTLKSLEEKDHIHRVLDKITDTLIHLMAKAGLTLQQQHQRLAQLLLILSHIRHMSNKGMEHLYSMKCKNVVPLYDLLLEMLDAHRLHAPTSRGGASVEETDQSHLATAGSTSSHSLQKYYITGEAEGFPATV

Assay [16] in a line: ATG_VDRE_CIS: Attagene CIS-FACTORIAL HepG2 Assay for human Vitamin D Receptor Element (VDRE) (AID 2282968). The note with it: HepG2 VDRE cis-reporter transcription, actives raise or lower the signal. A digest of the protocol:
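Cell-based multiplexed reporter format in human liver HepG2 cells, 24 h post-dose. Fluorescence from capillary electrophoresis of reporter cDNA gives the signal, with DMSO as negative control and baseline.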

A short description of assay [17]: ATG_GAL4_TRANS: Attagene TRANS-FACTORIAL HepG2 Assay for GAL4 (Internal Marker) (AID 2282976; active = hit-call score of the fitted dose curve at least 0.9, where 1 is the maximum). The note with it: HepG2 Attagene TRANS GAL4 internal marker reporter. A digest of the protocol: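 In transfected human HepG2 liver cells dosed 24 h, GAL4 reporter mRNA serves as a baseline marker. Detection by RT-PCR with fluorescent capillary electrophoresis, activity fitted upward relative to DMSO.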

The nature of assay [18]: ATG_RORE_CIS: Attagene CIS-FACTORIAL HepG2 Assay for human RAR-related Orphan Receptor Element (RORE) (AID 2282959). The settings on record: HepG2 Attagene cis-factorial RORE reporter, mRNA; actives raise or lower the signal. The method in brief: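 Multiplexed reporter assay measuring mRNA induction from a cis promoter element in transiently transfected HepG2 cells after 24 h treatment. Detection via RT-PCR and capillary electrophoresis fluorescence; DMSO serves as baseline.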

Structures are written as SMILES. Results filed as inconclusive are left out. Calls of active or inactive are those of the source. The calls were made as follows, unless noted: active = hit-call score of the fitted dose curve at least 0.9, where 1 is the maximum; inactive = score below 0.9.

Sequence of Transcription factor Sp1 (Homo sapiens) (P08047 whole entry, looked up): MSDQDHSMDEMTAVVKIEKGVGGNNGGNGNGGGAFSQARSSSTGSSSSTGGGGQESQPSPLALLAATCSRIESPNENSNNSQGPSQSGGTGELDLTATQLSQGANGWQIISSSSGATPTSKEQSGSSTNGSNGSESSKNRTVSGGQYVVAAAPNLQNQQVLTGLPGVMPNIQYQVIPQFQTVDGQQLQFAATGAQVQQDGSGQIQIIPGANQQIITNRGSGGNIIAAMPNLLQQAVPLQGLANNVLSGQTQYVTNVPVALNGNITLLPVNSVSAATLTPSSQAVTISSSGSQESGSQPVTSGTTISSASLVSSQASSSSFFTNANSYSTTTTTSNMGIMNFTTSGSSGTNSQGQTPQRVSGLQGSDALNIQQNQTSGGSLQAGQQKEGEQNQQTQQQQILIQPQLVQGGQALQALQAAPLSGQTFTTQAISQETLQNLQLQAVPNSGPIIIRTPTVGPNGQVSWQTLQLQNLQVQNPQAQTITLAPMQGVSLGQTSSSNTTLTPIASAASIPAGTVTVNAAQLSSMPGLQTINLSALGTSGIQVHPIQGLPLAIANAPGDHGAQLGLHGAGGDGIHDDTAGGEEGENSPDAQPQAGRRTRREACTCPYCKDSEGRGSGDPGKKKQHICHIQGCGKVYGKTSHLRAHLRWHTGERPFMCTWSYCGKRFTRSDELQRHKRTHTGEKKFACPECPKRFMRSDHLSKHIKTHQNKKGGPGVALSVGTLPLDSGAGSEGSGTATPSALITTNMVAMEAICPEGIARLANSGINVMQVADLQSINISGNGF
Sequence of Paired box protein Pax-6 (Homo sapiens) (P26367 whole entry, looked up): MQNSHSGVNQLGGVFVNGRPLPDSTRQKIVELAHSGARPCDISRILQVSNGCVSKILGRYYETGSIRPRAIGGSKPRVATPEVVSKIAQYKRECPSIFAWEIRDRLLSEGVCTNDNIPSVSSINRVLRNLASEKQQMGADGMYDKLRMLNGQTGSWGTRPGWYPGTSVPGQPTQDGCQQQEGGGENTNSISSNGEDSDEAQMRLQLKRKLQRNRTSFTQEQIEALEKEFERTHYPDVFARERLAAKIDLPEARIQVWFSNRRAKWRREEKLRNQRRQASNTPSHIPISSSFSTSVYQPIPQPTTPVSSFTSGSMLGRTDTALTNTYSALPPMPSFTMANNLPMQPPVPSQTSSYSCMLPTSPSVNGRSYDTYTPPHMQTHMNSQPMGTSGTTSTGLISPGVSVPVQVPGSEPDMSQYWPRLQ
Sequence of Nuclear receptor subfamily 1 group I member 3 (Homo sapiens) (Q14994 whole entry, looked up, the tested form may be a part): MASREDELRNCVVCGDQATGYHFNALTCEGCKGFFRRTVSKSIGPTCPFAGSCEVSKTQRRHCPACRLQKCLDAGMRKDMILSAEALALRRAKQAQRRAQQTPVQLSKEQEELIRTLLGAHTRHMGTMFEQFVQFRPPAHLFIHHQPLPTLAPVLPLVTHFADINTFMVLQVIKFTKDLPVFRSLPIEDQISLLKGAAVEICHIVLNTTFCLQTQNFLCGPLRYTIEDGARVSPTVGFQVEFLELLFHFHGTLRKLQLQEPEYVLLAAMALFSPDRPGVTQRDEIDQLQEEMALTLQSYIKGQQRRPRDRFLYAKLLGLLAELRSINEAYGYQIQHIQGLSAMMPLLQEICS

The term AC50 denotes the midpoint of the concentration-response curve, whichever way the signal moves. For `CC(C)COC(=O)CC(C(=O)OCC(C)C)S(=O)(=O)O` (centres undefined), the outcome in assay [1], in assay [2], in [4], in [5], in assay [6] and in assay [7] was inactive. The compound was classed as inactive in assay [8], in [9], in [10], in assay [11], in [12] and in [13]. Moreover, the call in [14] was inactive. For the same compound, the AC50 in [3] is 29.5 µM (active).
On to `Fc1ccc(Br)cc1`, for which the result in assay [1], in assay [2], in assay [3], in assay [4], in [5] and in assay [6] was inactive. For the same compound, the call in assay [7], in assay [8], in [9], in assay [10], in assay [11] and in assay [12] was inactive. Also, the call in assay [13] and in assay [14] was inactive. Moreover, the half-maximal activity concentration (AC50) in assay [15] was 79.7 µM (active).
As for `O=C(O[C@@H]1Cc2c(O)cc(O)cc2O[C@@H]1c1cc(O)c(O)c(O)c1)c1cc(O)c(O)c(O)c1`, the outcome in assay [1], in assay [2], in assay [3], in assay [4], in assay [5] and in assay [6] was inactive. Moreover, the compound was classed as inactive in [10], in assay [16], in [15] and in [17]. The concentration at half-maximal activity (AC50) in [9] is 36 µM (active).
For the compound `CCCCC(=O)O`, the result in assay [1], in [2], in assay [3], in [18], in assay [5] and in assay [6] was inactive. Besides, the result in assay [8], in assay [9], in assay [10], in [11], in assay [16] and in assay [15] was inactive. The compound was called inactive in assay [14] and in assay [17].
In the case of `COC(Cc1ccccc1)OC`, the outcome in assay [1], in assay [2], in [3], in [18], in assay [4] and in assay [5] was inactive. In addition, the result in assay [6], in assay [8], in assay [9], in assay [10], in [11] and in assay [12] was inactive. In addition, the compound was classed as inactive in assay [15], in assay [13] and in assay [14].
As for `CCCCCCCO`, the outcome in [1], in assay [2], in assay [4], in assay [5], in assay [6] and in assay [8] was inactive. For the same compound, the compound was classed as inactive in assay [9], in assay [10], in [11], in assay [16], in assay [13] and in assay [14]. Further, the concentration at half-maximal activity (AC50) in assay [3] is 39.1 µM (active); in [15], 67.1 µM (active).
Regarding `C[N+](C)(C)CCCNS(=O)(=O)C(F)(F)C(F)(F)C(F)(F)C(F)(F)C(F)(F)C(F)(F)C(F)(F)C(F)(F)F`, the result in assay [1], in assay [2], in assay [4], in assay [5], in assay [6] and in [7] was inactive. In addition, the compound was called inactive in assay [8], in [9], in [10], in [16], in assay [15] and in [13]. In addition, the compound was classed as inactive in assay [14] and in assay [17]. The AC50 was 41.7 µM (active) in [3] and 60.6 µM (active) in assay [11].
As to `O=c1c(O)c(-c2ccc(O)cc2O)oc2cc(O)cc(O)c12`, the outcome in assay [1], in assay [2], in assay [4], in assay [5], in assay [6] and in assay [7] was inactive. For the same compound, the call in assay [8], in [9], in assay [10], in [11], in assay [16] and in assay [12] was inactive. Besides, the compound was classed as inactive in assay [13] and in [14]. In addition, the AC50 in assay [3] is 26.5 µM (active); in [15], 59.4 µM (active).
With `O=C1CCCN1C1CCCCC1`, the result in assay [1], in assay [2], in assay [18], in assay [4], in assay [5] and in assay [6] was inactive. Further, the compound was classed as inactive in assay [9], in assay [10], in [11], in assay [16], in assay [15] and in assay [13]. In [14], the call was inactive. For the same compound, in [3], the AC50 was 57.1 µM (active).

(Values after PubChem BioAssay (EPA / NIEHS).)
